Laboratory results as given in PubChem BioAssay AID504339 (National Center for Advancing Translational Sciences (NCATS), 2011).
The whole screen tested about 390,000 compounds, of which about 17,000 (4.4%) were called active. Inconclusive results (about 8%) are left out. Only a selection was taken, and actives are over-represented in it overall. Values without a mark were called inactive. Calls come from the whole dose curve; as a rule, active = well fitted inhibition curve with a large enough effect; inconclusive = small, poorly fitted or top-dose-only effect; inactive = no such curve, though single readings can be large or run the other way.

Each compound was assayed against Lysine-specific demethylase 4A (Homo sapiens) (UniProt O75164) (assay: qHTS Assay for Inhibitors of JMJD2A-Tudor Domain). Conditions: AlphaScreen JMJD2A-Tudor / H3K4me3 peptide binding; series mostly up to 114 µM; activity change, negative = inhibition: at the top concentration.
Chain of Lysine-specific demethylase 4A (Homo sapiens) (O75164 whole entry, looked up, the tested form may be a part): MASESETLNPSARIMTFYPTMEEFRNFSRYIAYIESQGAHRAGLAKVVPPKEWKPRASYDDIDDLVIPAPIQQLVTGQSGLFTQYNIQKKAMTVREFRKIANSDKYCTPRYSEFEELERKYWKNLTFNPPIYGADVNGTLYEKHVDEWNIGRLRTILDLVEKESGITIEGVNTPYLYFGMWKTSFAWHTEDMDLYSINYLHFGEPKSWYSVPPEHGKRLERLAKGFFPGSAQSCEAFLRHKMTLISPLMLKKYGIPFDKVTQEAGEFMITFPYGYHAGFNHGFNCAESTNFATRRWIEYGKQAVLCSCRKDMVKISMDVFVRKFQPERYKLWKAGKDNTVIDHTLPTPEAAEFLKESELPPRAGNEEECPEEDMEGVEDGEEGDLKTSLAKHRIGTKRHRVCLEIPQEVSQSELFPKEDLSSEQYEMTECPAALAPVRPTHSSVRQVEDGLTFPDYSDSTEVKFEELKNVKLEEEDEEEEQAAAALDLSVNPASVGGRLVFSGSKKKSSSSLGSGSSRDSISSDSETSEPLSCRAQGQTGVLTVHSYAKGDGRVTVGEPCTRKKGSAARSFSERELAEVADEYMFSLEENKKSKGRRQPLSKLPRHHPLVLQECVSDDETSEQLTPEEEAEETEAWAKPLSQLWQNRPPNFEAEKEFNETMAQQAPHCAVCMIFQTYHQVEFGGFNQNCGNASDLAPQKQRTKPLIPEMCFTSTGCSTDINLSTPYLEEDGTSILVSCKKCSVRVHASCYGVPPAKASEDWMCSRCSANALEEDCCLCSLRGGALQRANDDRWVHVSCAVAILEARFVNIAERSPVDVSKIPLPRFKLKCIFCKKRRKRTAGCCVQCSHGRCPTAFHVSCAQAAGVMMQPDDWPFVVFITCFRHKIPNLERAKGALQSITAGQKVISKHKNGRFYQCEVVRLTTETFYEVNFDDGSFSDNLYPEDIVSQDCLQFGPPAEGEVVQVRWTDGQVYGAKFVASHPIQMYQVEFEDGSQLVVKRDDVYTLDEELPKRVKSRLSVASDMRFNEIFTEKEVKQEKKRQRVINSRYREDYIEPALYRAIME
% is set by controls: 0 for no effect and ±100 for the full control effect; potency is the fitted concentration of half-maximal effect.
Note: nearly all actives have a fitted effect of over 50% in size.

SMILES | activity change, negative = inhibition | Potency
Cc1nn(-c2ccccc2)c(Cl)c1/C=N/NC(=O)c1nn(C)cc1[N+](=O)[O-] | 15.2% | 
N#Cc1nc(Nc2cc(F)cc(Cl)c2)nc(NC2CCCC2)n1 | -3.42% | 
CCOc1ccccc1NC(=O)Cn1c(=O)n(Cc2ccco2)c(=O)c2sc3ccccc3c21 | -20.5% | 
Cc1cc(C)c(C=NNc2nc3c([nH]2)c(=O)n(C)c(=O)n3C)c(C)c1 | -17.9% | 
Cc1ccccc1OCc1nc2c3cnn(-c4ccccc4F)c3ncn2n1 | 1.74% | 
O=C(COc1ccc(Cl)cc1)Nc1ccccc1OCc1cc(=O)n2ccccc2n1 | -2.6% | 
COc1ccc(C(=O)N2CCCCC2C(=O)Nc2ccc(-n3nc(C)cc3C)cc2)o1 (stereo unspecified) |  | 15.8 µM (active)
COc1ccc(-c2noc(CCC(=O)N(C)c3ccccc3C)n2)cc1 | -3.42% | 
CC(C)OCC(O)CN1CCN(C(c2ccccc2)c2ccccc2)CC1 (stereo unspecified) | -8.28% | 
Nc1ccc2nc3c(=O)[nH]c(=S)[nH]c3nc2c1 |  | 2.51 µM (active)
COc1ccc(OC)c(CN2CCN(C(=O)CNC(=O)c3cc(C)cc(C)c3)CC2)c1 | -18.2% | 
Cc1ccc(Cl)cc1NC(=O)CCS(=O)(=O)c1ccc(Br)s1 | -32.1% | 
Cc1ccccc1OCC(=O)Nc1nnc(S(=O)(=O)N2CCCC2)s1 | -10.3% | 
CCOc1ccc(N(CC)S(=O)(=O)N2CCCC(C(=O)NCc3ccc(Cl)cc3)C2)cc1 (stereo unspecified) | -9.16% | 
COc1ccc(Cl)cc1NC(=O)CSc1nc(=O)[nH]c2c1CCCC2 | -2.27% | 
CCOC(=O)C1CCN(S(=O)(=O)c2cc(F)ccc2OC)CC1 | -5.63% | 
COc1ccc(-c2nc3ccccc3s2)cc1NC(=O)COc1ccccc1C | -1.12% | 
CCCCN1C(=O)C(C)=C(C)C1OCCc1ccc(OC)c(OC)c1 (stereo unspecified) | -2.62% | 
CC(C)c1ccc(NC(=O)CN(C)S(=O)(=O)c2ccc3c(c2)c(=O)n(C)c(=O)n3C)cc1 | 0.337% | 
O=C1c2cccc3cccc(c23)C(=O)N1CCCCCc1n[nH]c(=S)o1 |  | 89.1 µM (active)
c1cnc(N2CCN(c3ccc4ccccc4n3)CC2)nc1 | 9.09% | 

SMILES | activity change, negative = inhibition | Potency
COc1cc(OC)c(C(=O)Nc2ccccc2-c2ccccc2)cc1OC | -24% | 
CN(C)C(=O)c1nc2ccc(Cl)cn2c1CN1CCN(c2ncccn2)CC1 | -8.97% | 
Cc1ccc(-c2cc(C(=O)Oc3ccccc3Cl)no2)cc1C | 101% | 
COC(=O)c1ccc(/C=N/OCC(=O)Nc2cc(F)ccc2F)cc1 | -15.9% | 
COc1ccc(NC(=O)c2cnc(Nc3ccc(C)c(Cl)c3)c3ccccc23)cc1OC | 3.07% | 
O=C(CC1Sc2ccccc2NC1=O)NNc1ccc(Cl)c(Cl)c1 (stereo unspecified) | -9.09% | 
O=S(=O)(c1cccs1)N1CCN(Cc2ccccc2)CC1 | -5.93% | 
COc1ccccc1Nc1nc(N)nc(CSC(=S)N2CCOCC2)n1 | -7.91% | 
CCN(CC)P(=O)(/C(Cl)=C\Nc1c(C)n(C)n(-c2ccccc2)c1=O)N(CC)CC |  | 15.8 µM (active)
CCN(Cc1ccccc1)Cc1c(O)ccc2c(=O)c(-c3ccc(Cl)cc3Cl)coc12 | 2.42% | 
CCCCN(CC)CCCNC(=O)Cn1ncc2c([nH]c3ccc(C)cc32)c1=O | -26.9% | 
ON=C1/C(=N\O)CC2(C/C1=N/O)OCCO2 |  | 28.2 µM (active)
CCOC(=O)c1c(NC(=O)CCl)sc(C(=O)N(CC)CC)c1C | -2.65% | 
COc1ccc(-c2noc(CSc3nc(C)cc(=O)[nH]3)n2)cc1OC | -10.4% | 
Cc1cc(C)n2ncc(C(=O)Nc3cccc(C#N)c3)c2n1 | -24.1% [at 28.6 µM] | 
COc1ccc(-c2nc3c(c(SCC(=O)Nc4ccc(C(=O)O)cc4)n2)Cc2ccccc2O3)cc1 |  | 35.5 µM (active)
Cn1c(SCc2ccc(F)cc2)nnc1-c1ccncc1 | -2.9% | 
CCOc1ccc(OCC)c(NS(=O)(=O)c2ccc3[nH]c(=O)ccc3c2)c1 | -14.2% | 
Cc1ccc(C(=O)CSc2nc(-c3ccccc3)nc3c2CCCC3)c(C)c1 | 27.3% | 
Cc1nc2c(c(C)nn2-c2ccccc2)c(C)c1CCC(=O)NCCc1ccc(Cl)cc1 | -8.72% | 
CCOc1ccc(S(=O)(=O)N2CCCCCC2)c2ccccc12 | 23.2% | 

SMILES | activity change, negative = inhibition | Potency
O=C(Cc1ccc(Cl)cc1)NC1CCS(=O)(=O)C1 (stereo unspecified) | -19.2% | 
Cc1c(Cl)c([N+](=O)[O-])nn1Cc1ccc(C(=O)N/N=C\c2cc(Cl)ccc2O)o1 | -25.2% [at 57.1 µM] | 
Cc1cc(C)n2nc(SCC(=O)NC(=O)NCc3ccco3)nc2n1 |  | 20 µM (active)
Cn1ccc(=Nc2ccc(NC(=O)c3ccc(N=c4ccn(C)c5ccc([N+](=O)[O-])cc45)cc3)cc2)cc1 |  | 56.2 µM (active)
CC1CCCN(S(=O)(=O)c2ccc(C(=O)Nc3nnc(-c4ccncc4)o3)cc2)C1 (stereo unspecified) | -35.7% | 
Cc1c(Cl)cccc1NC(=O)c1noc2c1CCCC2 | 10.6% | 
O=C(NNc1ccccn1)c1ccc(Cl)nc1 |  | 4.47 µM (active)
CCN1C(=O)c2ccccc2Sc2ccc(NC(=O)Cc3ccc(OC)cc3)cc21 | -25.2% | 
Cc1ccc(NC(=O)/C(=C\c2ccccc2)NC(=O)c2ccco2)cc1 | -1.39% | 
COc1ccc(-c2nn3c(-c4ccc(OC)cc4)nnc3c3ccccc23)cc1 | 5.15% | 
COC(=O)c1ccccc1NC(=O)c1ccc2c(=O)n3c(nc2c1)CCCCC3 | 7.38% | 
CCOc1ccccc1/C=c1\sc2nc(-c3ccco3)nn2c1=O |  | 56.2 µM (active)
O=C(COC(=O)c1ccccc1)c1ccc2c(c1)OCCO2 | 2.03% | 
O=C(Cn1cc(SCc2cccc(Cl)c2)c2ccccc21)N1CCCCC1 | 8.06% | 
COc1cccc(C(=O)OCc2cc(=O)oc3c(C)c(C)ccc23)c1OC |  | 79.4 µM (active)
COc1ccc(CCNC(=O)CCCCn2c(=O)c3ccccc3n(Cc3ccccc3)c2=O)cc1OC | -5.46% | 
Cc1nc2ccn(Cc3cccnc3)c(=O)c2cc1C(=O)N1CCN(c2ccccc2F)CC1 | -13.7% | 
Cc1cc(C)c(NC(=O)CCc2c(C)nc3c(c(C)nn3C(C)(C)C)c2C)c(C)c1 | -9.76% | 
COc1cc(CN(CC2CCCO2)C(=O)c2ccccc2F)cc(OC)c1OC (stereo unspecified) | -20.4% | 
